The record followed here is PubChem BioAssay (NCATS).

Records with an inconclusive call do not appear. The source made the active and inactive calls. Unless noted, calls follow the shape of the dose curve; as a rule, active = well fitted curve in the direction sought with a large enough effect; inconclusive = small, poorly fitted or top-dose-only effect, or another doubt; inactive = no such curve, though single readings can be large; an effect the other way counts as inactive or inconclusive.

Assay [1] concerns the target Cytochrome P450 3A4 (Homo sapiens) (UniProt P08684). The assay can be described thus: qHTS Assay for Inhibitors and Substrates of Cytochrome P450 3A4 (AID 884). Also: nearly all actives have a fitted effect of over 50% in size. Also: potency is read from the fitted curve at half-maximal effect. The method in brief: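 Luminescent readout of luciferin produced by CYP3A4 (20 nM) dealkylation of Luciferin-PPXE, 25 uM (its KM). NADPH-driven reaction ran 60 min at RT after 10 min compound preincubation; data scaled to 57 uM ketoconazole as 100% inhibition.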
On the technique in general: qHTS replaces the single test concentration by a dilution series.

Assay [2] has the same target. Description: qHTS Assay for Activators of Cytochrome P450 3A4 (AID 885). Also: nearly all actives have a fitted effect of over 65% in size. The essentials: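 Human CYP3A4 dealkylates Luciferin-PPXE to luciferin, which luciferase detection converts to light. Substrate was at its KM (25uM), buffer 200mM KPO4, reaction 60 min at RT.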
Assay [3] can be described thus: Confirmatory qHTS to identify inhibitors of SARS-CoV-2 cell entry (AID 1645844; calls by dose curve; also: potency is read from the fitted curve at half-maximal effect; nearly all actives have a fitted effect of over 45% in size). The essentials: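 HEK293-ACE2, overnight seeding; cpd 1 h, 37C/5% CO2; + SARS-CoV-2-S MLV PP (Wuhan-Hu-1, ΔC19); 48 h; Bright-Glo luminescence. Data normalised to S PP and bald PP wells.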
Assay [4] is described as follows: Primary qHTS for inhibitors of MERS-S pseudo-typed particle cell entry (AID 1479149; calls by dose curve; also: nearly all actives have a fitted effect of over 60% in size). The following applies: outcome: dose series up to 57.1 µM unless noted.
Assay [5] concerns the target ATP-dependent 6-phosphofructokinase (Trypanosoma brucei brucei) (UniProt O15648). Description: qHTS Assay to Find Inhibitors of T. brucei phosphofructokinase: hit validation (AID 492961).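 Also: luminescence reports ADP formed as PFK phosphorylates fructose-6-phosphate with ATP; % is scaled to controls: 0 for no effect and ±100 for the full control effect.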 The essentials:
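Inhibition of parasite PFK is measured as reduced ADP formation, quantified via luciferase after ATP depletion. Assay used 0.1 mM ATP, 0.5 mM F6P, 1.25 nM enzyme, 45 min incubation.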

Assay [6] can be described thus: S16 Schwann cell PMP22 intronic element beta-lactamase assay (AID 624044; calls by dose curve;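 also: 0% = DMSO and -100% = potassium clavulanate positive control; nearly all actives have a fitted effect of over 15% in size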). The following applies: S16 rat Schwann cells, PMP22 element beta-lactamase FRET, 24 h; ratio activity, negative = inhibition: at 38.3 µM (top of the series) unless noted. The essentials: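 Beta-lactamase reporter under a PMP22 intronic regulatory element in stable S16 rat Schwann cells; 24 h compound exposure. 460 nm blue signal normalized between DMSO (0%) and potassium clavulanate, with 535 nm FRET tracking viability; curves classed by r2 and response.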

The next assay has as its system 3D7. Description: qHTS profiling for inhibitors of Plasmodium falciparum proliferation (AID 504749). Also: nearly all actives have a fitted effect of over 60% in size. Also: potency is read from the fitted curve at half-maximal effect.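 As to activity, negative = inhibition: 0% = DMSO vehicle and full inhibition = artemisinin control.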 The following applies: P. falciparum in erythrocytes, SYBR Green DNA, 72 h; series mostly up to 28.7 µM. The method in brief:
(§1)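 Each compound contacts P. falciparum-infected red blood cells for 72 h at 37 C; lysis buffer (Tris, EDTA, saponin, Triton X, SYBR Green I) is added and fluorescence measured next morning; values normalized to controls.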

In another assay the test system is CP211. Described as above. The following applies: P. falciparum in erythrocytes, SYBR Green DNA, 72 h; series mostly up to 28.7 µM. The essentials:
as §1

The subject of the next assay is CP247. Described as above. The following applies: P. falciparum in erythrocytes, SYBR Green DNA, 72 h; series mostly up to 28.7 µM. The method in brief:
as §1

The test system of a further assay is CP256. The description is as above. The following applies: P. falciparum in erythrocytes, SYBR Green DNA, 72 h; series mostly up to 28.7 µM. The essentials:
as §1

The subject of another assay is CP268. Described as above. The following applies: P. falciparum in erythrocytes, SYBR Green DNA, 72 h; series mostly up to 28.7 µM. The essentials:
as §1

For another assay, the system named is Dd2. The assay is described as above. Particulars: P. falciparum in erythrocytes, SYBR Green DNA, 72 h; series mostly up to 28.7 µM. The method in brief:
as §1

For a further assay, the system named is ECU. The assay is described as above. Particulars: P. falciparum in erythrocytes, SYBR Green DNA, 72 h; series mostly up to 28.7 µM. The method in brief:
as §1

For another assay, the system named is FAB9. The description is as above. Particulars: P. falciparum in erythrocytes, SYBR Green DNA, 72 h; series mostly up to 28.7 µM. The method in brief: as §1
For a further assay, the system named is PC15. The assay is described as above. Particulars: P. falciparum in erythrocytes, SYBR Green DNA, 72 h; series mostly up to 28.7 µM. The essentials:
as §1

For the next assay, the system named is PC49. The assay is described as above. Particulars: P. falciparum in erythrocytes, SYBR Green DNA, 72 h; series mostly up to 28.7 µM. The essentials:
as §1

The test system of another assay is W2. The assay is described as above. The following applies: P. falciparum in erythrocytes, SYBR Green DNA, 72 h; series mostly up to 12.8 µM. The essentials:
as §1

A short description of assay [7]: Nrf2 qHTS screen for inhibitors: Validation (AID 493153; active = well fitted inhibition curve with a large enough effect in the main read-out, with a control signal flat, not every such curve was filed as active). Particulars: viability change: measured here: cytotoxicity max response. The method in brief: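 A549 ARE_Fluc, 5% FBS OPTI-MEM; cpd titration, 18-24 h, 37°C/5% CO2. Read 1: CellTiter-Fluor (Ex 405/Em 525), cytotox. Read 2: luciferase lum, Nrf2 activity.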
The nature of assay [8]: qHTS Assay for Identification of Small Molecule Agonists for Thrombopoietin (TPO) Signaling Pathway (AID 917). Also: % is scaled to controls: 0 for no effect and ±100 for the full control effect. The essentials:
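Luciferase reporter (Glycoprotein IIb promoter) in IL-3-deprived Ba/F3 cells carrying human TPO receptor; compounds co-added with 26 pM TPO, incubated 24 h, 37 C. Steadylite luminescence measured after 10 min.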

The target in assay [9] is Muscarinic acetylcholine receptor M1 (Rattus norvegicus) (UniProt P08482). The assay can be described thus: qHTS Assay for Antagonists of Acetylcholine Muscarinic M1 Receptor: Kinetic Measurement of Intracellular Calcium Response (AID 943). Also: nearly all actives have a fitted effect of over 75% in size. Also: potency is read from the fitted curve at half-maximal effect. The essentials: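 Antagonism is measured as inhibition of the carbachol-evoked calcium rise in CHO cells transfected with rat M1. Cells are dye-loaded, exposed to compound for 10 min, then stimulated with 100 nM carbachol (EC80).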
Chain of Muscarinic acetylcholine receptor M1 (Rattus norvegicus) (P08482 whole entry, looked up): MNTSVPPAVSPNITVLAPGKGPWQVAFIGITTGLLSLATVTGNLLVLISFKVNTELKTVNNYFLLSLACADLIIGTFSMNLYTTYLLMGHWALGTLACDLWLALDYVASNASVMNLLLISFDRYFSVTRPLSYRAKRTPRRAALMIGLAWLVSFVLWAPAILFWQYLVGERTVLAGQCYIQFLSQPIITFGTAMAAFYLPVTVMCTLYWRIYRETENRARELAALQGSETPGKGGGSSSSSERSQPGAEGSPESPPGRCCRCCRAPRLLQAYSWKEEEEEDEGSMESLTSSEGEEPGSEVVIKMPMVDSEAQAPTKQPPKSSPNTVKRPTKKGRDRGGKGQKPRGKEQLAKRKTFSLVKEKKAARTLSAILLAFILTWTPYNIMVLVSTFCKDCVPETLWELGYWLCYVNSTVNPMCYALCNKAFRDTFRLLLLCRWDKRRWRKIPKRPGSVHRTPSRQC

Chain of Cytochrome P450 3A4 (Homo sapiens) (P08684 whole entry, looked up): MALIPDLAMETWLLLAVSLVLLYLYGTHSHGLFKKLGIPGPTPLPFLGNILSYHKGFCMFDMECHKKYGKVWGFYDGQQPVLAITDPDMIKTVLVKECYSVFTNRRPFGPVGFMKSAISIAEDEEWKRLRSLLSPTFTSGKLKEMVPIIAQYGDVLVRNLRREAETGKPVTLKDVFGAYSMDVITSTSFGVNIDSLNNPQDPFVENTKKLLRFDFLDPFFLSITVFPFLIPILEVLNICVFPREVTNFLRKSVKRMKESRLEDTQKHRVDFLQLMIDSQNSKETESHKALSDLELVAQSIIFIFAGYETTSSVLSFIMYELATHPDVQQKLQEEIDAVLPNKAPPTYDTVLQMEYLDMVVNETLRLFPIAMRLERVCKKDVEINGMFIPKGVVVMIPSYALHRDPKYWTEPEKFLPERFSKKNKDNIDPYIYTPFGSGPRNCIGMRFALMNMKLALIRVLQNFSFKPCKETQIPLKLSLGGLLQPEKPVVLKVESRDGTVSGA
Chain of ATP-dependent 6-phosphofructokinase (Trypanosoma brucei brucei) (O15648 whole entry, looked up): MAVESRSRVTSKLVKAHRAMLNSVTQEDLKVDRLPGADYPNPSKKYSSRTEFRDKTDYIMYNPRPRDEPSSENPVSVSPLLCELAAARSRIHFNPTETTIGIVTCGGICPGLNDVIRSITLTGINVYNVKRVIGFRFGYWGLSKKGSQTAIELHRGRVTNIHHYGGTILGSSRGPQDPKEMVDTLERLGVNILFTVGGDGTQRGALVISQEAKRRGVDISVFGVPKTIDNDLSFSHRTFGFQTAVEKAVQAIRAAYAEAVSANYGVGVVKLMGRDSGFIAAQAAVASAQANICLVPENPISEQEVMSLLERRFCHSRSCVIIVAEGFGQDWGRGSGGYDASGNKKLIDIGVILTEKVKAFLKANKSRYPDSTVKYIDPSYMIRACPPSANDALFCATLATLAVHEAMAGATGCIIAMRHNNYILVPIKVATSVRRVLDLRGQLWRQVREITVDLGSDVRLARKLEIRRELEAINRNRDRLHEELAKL

As to `CC(C)(O)/C=C\C(=O)[C@](C)(O)[C@H]1[C@H](O)C[C@]2(C)[C@@H]3CC=C4[C@@H](C=C(O)C(=O)C4(C)C)[C@]3(C)C(=O)C[C@@]12C`, the Potency in assay [1] was 398 nM (active). For the same compound, the activity change, positive = activation in assay [2] is -93.2% [at 11.4 µM] (inactive).
For `CO[C@H]1CCC(O[C@H]2C[C@H]([C@]3(C)CC[C@]4(C[C@H](O)[C@@H](C)[C@@H]([C@@H](C)/C=C(\C)C(=O)[C@H](C)C[C@H](C)C(=O)O)O4)O3)O[C@]3(O[C@@H]([C@H]4O[C@@](O)(CO)[C@H](C)C[C@@H]4C)C[C@@H]3C)[C@@H]2C)O[C@@H]1C` (some centres not stated), the Potency in [3] was 681 nM (active).
Same read-out and setting: the result for `C/C=C(\C)C(=O)N[C@@H](c1ccccc1)[C@@H](O)C(=O)O[C@H]1C[C@@]2(O)[C@@H](OC(=O)c3ccccc3)[C@@H]3[C@]4(OC(C)=O)CO[C@@H]4C[C@H](O)[C@@]3(C)C(=O)[C@H](OC(C)=O)C(=C1C)C2(C)C` reads 4.3 nM (active).
Still for that read-out and setting: next, `CC(C)[C@]12O[C@H]1[C@@H]1O[C@@]13[C@@]1(C)CCC4=C(COC4=O)[C@@H]1C[C@@H]1O[C@@]13C2=O`: 271 nM (active).
Consider `C=C(C)[C@@H]1CCC(C)=C[C@H]1c1c(O)cc(CCCCC)cc1O`, for which the Potency result in assay [4] is “inactive”.
`Cc1c(N)nc([C@H](CC(N)=O)NC[C@@H](N)C(N)=O)nc1C(=O)N[C@H](C(=O)N[C@@H](C)[C@H](O)[C@@H](C)C(=O)N[C@@H](C(=O)NCCc1nc(-c2nc(C(=O)NCCC[S+](C)C)cs2)cs1)[C@@H](C)O)C(O[C@H]1O[C@H](CO)[C@H](O)[C@@H](O)[C@H]1O[C@H]1O[C@H](CO)[C@@H](O)[C@H](OC(N)=O)[C@@H]1O)c1cnc[nH]1` (some centres not stated): the Potency in assay [3] is 34.1 nM (active).
On to `CCC1/C=C/C=CCC(C)C(O)[C@@](C)(O)C(=O)C(C)C(O)C(C)C(=O)C(C)C(O)C(C)C=CC(=O)O[C@H]2C(C)C(CC1)O[C@]1(CCC(C)C(CC(C)O)O1)C2C` (some centres not stated), for which the Potency in assay [1] was 7940 nM (active). For the same compound, the Potency result in assay [2] is “inactive”.
`NC(Cc1cc(I)c(Oc2cc(I)c(O)c(I)c2)c(I)c1)C(=O)O` (configuration not stated): the Potency result in [4] is “inactive”.
As for `CNC[C@@H]1CC[C@@H](N)[C@@H](O[C@H]2[C@H](O)[C@@H](O[C@H]3OC[C@](C)(O)[C@H](NC)[C@H]3O)[C@H](N)C[C@@H]2N)O1`, the Potency entry in [4] is “inactive”.
With `Oc1ccc2c3c1O[C@H]1[C@@H](O)CC[C@@]4(O)C(C2)N(CC2CCC2)CCC314` (some centres not stated), the Potency result (in assay [5]; in assay [6]; in the assay with 3D7; with CP211; in the assay with CP247; with CP256) was “inactive” each time. In addition, the Potency result in the assay with CP268, in the assay with Dd2, with ECU, in the assay with FAB9, with PC15 and with PC49 was “inactive” throughout. Besides, in the assay on W2, the Potency result is “inactive”.
Consider `C[C@H]1C2Cc3ccc(O)cc3[C@]1(C)CCN2CC1CC1`, for which, in assay [7], the compound was called inactive and the viability change was -0.82%.
`NNCc1cccc(O)c1`: in assay [8], the outcome was inactive.
Consider `CC(C)(O)C1C2OC(=O)C1[C@]1(O)C[C@H]3O[C@]34C(=O)O[C@H]2[C@]14C` (some centres not stated) (tested in a mixture with another compound), for which the Potency entry (in assay [5]; in assay [6]; in the assay on 3D7; in the assay on CP211; with CP247; in the assay with CP256) was “inactive” in each case. The Potency result in the assay on CP268, in the assay on Dd2, in the assay with ECU, with FAB9, in the assay with PC15 and with PC49 was “inactive” throughout. Besides, the Potency result in the assay on W2 was “inactive”.
With `C[C@H]1OC[C@@H](C[N+](C)(C)C)O1`, the compound was called inactive in [8]. In addition, the Potency entry in assay [9] is “inactive”.
With `CCCN(CCC)C(=O)Cc1c(-c2ccc(Cl)cc2)nc2c(Cl)cc(Cl)cn12`, the Potency entry in assay [2] and in assay [9] was “inactive” each time. The compound was called inactive in [8].
Turning to `COc1cc(C=C(C#N)C#N)cc(O)c1O`, the Potency entry in assay [2] and in [9] was “inactive” throughout. Also, the compound was called inactive in assay [8].
Consider `CCCC[N+]1(C)C2CC(OC(=O)C(CO)c3ccccc3)CC1C1OC12` (configuration not stated), for which the Potency entry (in assay [5]; in [6]; with 3D7; with CP211; in the assay with CP247; in the assay with CP256) was “inactive” throughout. Also, the Potency entry with CP268, with Dd2, with ECU, in the assay on FAB9, in the assay with PC15 and in the assay on PC49 was “inactive” throughout. In addition, in the assay on W2, the Potency result was “inactive”.
Regarding `CCN(CC)C(=O)N[C@@H]1C[C@@H]2c3cccc4[nH]cc(c34)C[C@H]2N(C)C1`, the Potency result (in assay [5]; in assay [6]; in the assay with 3D7; in the assay with CP247; in the assay with CP268; in the assay on ECU) was “inactive” throughout. The Potency entry in the assay on FAB9, with PC15 and in the assay on PC49 was “inactive” each time. In addition, the Potency in the assay with CP211 was 3380 nM (active); in the assay with CP256, 2240 nM (active); in the assay on Dd2 it was 3980 nM (active); in the assay on W2 it was 1690 nM (active).
Consider `OC[C@H]1O[C@@H](OCCc2ccc(O)cc2)[C@H](O)[C@@H](O)[C@@H]1O`, for which the Potency entry in assay [4] was “inactive”.
As for `C[N+]1(C)C2CC(OC(=O)C(CO)c3ccccc3)CC1C1OC12` (configuration not stated), the Potency result in assay [1] is “inactive”.
Turning to `CC12CCC3C(CCC4=C(O)C(=O)CCC43C)C1CCC2=O` (configuration not stated), in [7], the result was inactive and the viability change worked out at 0.774%.
In the case of `NCC#Cc1ccccc1`, the Potency result in assay [2] was “inactive”.
For the compound `CCCCN1C2CCC1CC(OC(c1ccc(F)cc1)c1ccc(F)cc1)C2` (configuration not stated), the Potency entry in assay [1] was “inactive”. The Potency in assay [9] was 398 nM (active).
`CCOC(=O)C=C(C)C=CC[C@@H](C)CCCC(C)C`: in assay [4], the Potency result was “inactive”.
